Experimental data reported in PubChem BioAssay AID1159580 (chemical genetic matrix, 2015).
Screen size: about 5,500 compounds; about 2,000 (36%) were called active. Roughly 18% stayed inconclusive and do not appear here. Rule as the data show it: active = normalized growth mostly below about 0.91 (no sharp cut-off); inconclusive = no clear call, values can overlap the other calls; inactive = mostly above about 0.92. Some of the results follow.

Test: chemical genetic growth profiling, strain panel (AID 1159580);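 also: tested at 20 µM; growth read once vehicle control cultures reached saturation at 30 °C; 1 = growth at the plate median or of vehicle wells; lower values mean less growth of the strain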
Details: growth OD

Measured: normalized growth

C#C[C@]1(O)CCC2C3CCC4=C(CCC(=O)C4)C3CC[C@@]21C (some centres undefined)
active: S. cerevisiae deletion strains, locus YLR262C, strain YPT6 (second series), hits give low values 0.825
inactive: S. cerevisiae deletion strains, locus YJR075W, strain HOC1, hits give low values 1.02 | S. cerevisiae deletion strains, locus YKL009W, strain mrt4, hits give low values 0.974 | S. cerevisiae deletion strains, locus YKL068W, hits give low values 1.01 | S. cerevisiae deletion strains, locus YKL085W, strain MDH1 (second series), hits give low values 1.01 | S. cerevisiae deletion strains, locus YKL085W, strain MDH1, hits give low values 1.01 | S. cerevisiae deletion strains, locus YKL160W, strain elf1, hits give low values 0.998 | S. cerevisiae deletion strains, locus YKL190W, strain CNB1, hits give low values 1.04 | S. cerevisiae deletion strains, locus YKR001C, strain vps1, hits give low values 1.01 | S. cerevisiae deletion strains, locus YKR026C, strain gcn3, hits give low values 0.986 | S. cerevisiae deletion strains, locus YKR091W, strain srl3, hits give low values 0.982 | S. cerevisiae deletion strains, locus YLL001W, strain dnm1, hits give low values 1 | S. cerevisiae deletion strains, locus YLL026W, hits give low values 0.994 | S. cerevisiae deletion strains, locus YLL041C, strain sdh2, hits give low values 0.977 | S. cerevisiae deletion strains, locus YLR027C, strain aat2, hits give low values 0.983 | S. cerevisiae deletion strains, locus YLR039C, strain RIC1, hits give low values 0.911 | S. cerevisiae deletion strains, locus YLR058C, strain SHM2, hits give low values 1.01 | S. cerevisiae deletion strains, locus YLR102C, strain apc9, hits give low values 1.01 | S. cerevisiae deletion strains, locus YLR113W, strain HOG1, hits give low values 0.852 | S. cerevisiae deletion strains, locus YLR221C, strain rsa3, hits give low values 0.96 | S. cerevisiae deletion strains, locus YLR258W, strain gsy2, hits give low values 0.973 | S. cerevisiae deletion strains, locus YLR262C, strain YPT6, hits give low values 0.868 | S. cerevisiae deletion strains, locus YLR268W, strain sec22, hits give low values 0.959 | S. cerevisiae deletion strains, locus YLR320W, strain mms22, hits give low values 0.963 | S. cerevisiae deletion strains, locus YLR330W, strain CHS5, hits give low values 1.02 | S. cerevisiae deletion strains, locus YLR342W, strain FKS1 (second series), hits give low values 0.953 | S. cerevisiae deletion strains, locus YLR342W, strain FKS1, hits give low values 0.968 | S. cerevisiae deletion strains, locus YLR357W, strain rsc2, hits give low values 1.03 | S. cerevisiae deletion strains, locus YLR370C, strain arc18, hits give low values 0.97 | S. cerevisiae deletion strains, locus YLR371W, strain rom2, hits give low values 1 | S. cerevisiae deletion strains, locus YLR384C, strain iki3, hits give low values 0.974 | S. cerevisiae deletion strains, locus YLR418C, strain cdc73, hits give low values 0.961 | S. cerevisiae deletion strains, locus YML016C, strain PPZ1, hits give low values 1.01 | S. cerevisiae deletion strains, locus YML032C, strain rad52, hits give low values 0.975 | S. cerevisiae deletion strains, locus YML120C, strain ndi1, hits give low values 0.97 | S. cerevisiae deletion strains, locus YML124C, strain tub3, hits give low values 1.01 | S. cerevisiae deletion strains, locus YMR058W, strain fet3, hits give low values 0.963 | S. cerevisiae deletion strains, locus YMR078C, strain ctf18, hits give low values 1 | S. cerevisiae deletion strains, locus YMR125W, strain sto1, hits give low values 1.01 | S. cerevisiae deletion strains, locus YMR129W, hits give low values 0.972 | S. cerevisiae deletion strains, locus YMR205C, strain PFK2, hits give low values 0.978 | S. cerevisiae deletion strains, locus YMR223W, strain ubp8, hits give low values 1.01 | S. cerevisiae deletion strains, locus YMR231W, strain pep5, hits give low values 0.981 | S. cerevisiae deletion strains, locus YMR307W, strain GAS1, hits give low values 0.989 | S. cerevisiae deletion strains, locus YNL067W, strain RPL9B, hits give low values 1.02 | S. cerevisiae deletion strains, locus YNL071W, strain lat1, hits give low values 0.963 | S. cerevisiae deletion strains, locus YNL128W, strain TEP1, hits give low values 1.03 | S. cerevisiae deletion strains, locus YNL153C, strain GIM3, hits give low values 1.03 | S. cerevisiae deletion strains, locus YNL183C, strain NPR1, hits give low values 0.919 | S. cerevisiae deletion strains, locus YNL209W, strain ssb2, hits give low values 0.989 | S. cerevisiae deletion strains, locus YNL233W, strain BNI4, hits give low values 0.998 | S. cerevisiae deletion strains, locus YNL248C, strain rpa49, hits give low values 0.96 | S. cerevisiae deletion strains, locus YNL250W, strain rad50, hits give low values 0.992 | S. cerevisiae deletion strains, locus YNL271C, strain bni1, hits give low values 0.991 | S. cerevisiae deletion strains, locus YNL298W, strain CLA4, hits give low values 0.986 | S. cerevisiae deletion strains, locus YNL307C, strain MCK1, hits give low values 0.99 | S. cerevisiae deletion strains, locus YNL322C, strain KRE1 (second series), hits give low values 0.97 | S. cerevisiae deletion strains, locus YNR049C, strain mso1, hits give low values 0.982 | S. cerevisiae deletion strains, locus YNR052C, strain pop2, hits give low values 0.992 | S. cerevisiae deletion strains, locus YOL006C, strain TOP1, hits give low values 0.931 | S. cerevisiae deletion strains, locus YOL012C, strain htz1 1.9 | S. cerevisiae deletion strains, locus YOL147C, strain pex11, hits give low values 1.01 | S. cerevisiae deletion strains, locus YOR001W, strain rrp6, hits give low values 0.936 | S. cerevisiae deletion strains, locus YOR061W, strain CKA2, hits give low values 1 | S. cerevisiae deletion strains, locus YOR069W, strain VPS5, hits give low values 1.02 | S. cerevisiae deletion strains, locus YOR070C, strain gyp1, hits give low values 1 | S. cerevisiae deletion strains, locus YOR080W, strain dia2, hits give low values 0.999 | S. cerevisiae deletion strains, locus YOR083W, strain WHI5, hits give low values 0.985 | S. cerevisiae deletion strains, locus YOR106W, strain vam3, hits give low values 0.991 | S. cerevisiae deletion strains, locus YOR136W, strain idh2, hits give low values 1 | S. cerevisiae deletion strains, locus YOR144C, strain elg1, hits give low values 1 | S. cerevisiae deletion strains, locus YOR184W, strain ser1, hits give low values 0.898 | S. cerevisiae deletion strains, locus YOR231W, strain MKK1, hits give low values 0.919 | S. cerevisiae deletion strains, locus YOR265W, strain rbl2, hits give low values 0.987 | S. cerevisiae deletion strains, locus YOR270C, strain vph1, hits give low values 0.955 | S. cerevisiae deletion strains, locus YOR290C, strain snf2, hits give low values 0.932 | S. cerevisiae deletion strains, locus YOR316C, strain cot1, hits give low values 1 | S. cerevisiae deletion strains, locus YPL051W, strain arl3, hits give low values 0.983 | S. cerevisiae deletion strains, locus YPL078C, strain atp4, hits give low values 0.93 | S. cerevisiae deletion strains, locus YPL106C, strain sse1, hits give low values 1.03 | S. cerevisiae deletion strains, locus YPL240C, strain hsp82, hits give low values 0.981 | S. cerevisiae deletion strains, locus YPL241C, strain CIN2, hits give low values 1.02 | S. cerevisiae deletion strains, locus YPL256C, strain CLN2, hits give low values 0.838 | S. cerevisiae deletion strains, locus YPR119W, strain clb2, hits give low values 1 | S. cerevisiae deletion strains, locus YPR141C, strain kar3, hits give low values 1.01 | S. cerevisiae deletion strains, locus YPR163C, strain tif3, hits give low values 1.02 | S. cerevisiae deletion strains, locus YPR167C, strain met16, hits give low values 1 | S. cerevisiae deletion strains, strain wtn01, hits give low values 0.996 | S. cerevisiae strains, strain wild type, hits give low values 1.03
